SMILES strings stand for the structures. Results filed as inconclusive are left out. Active and inactive are the calls of the source. The calls were made as follows: active = hit-call score of the fitted dose curve at least 0.9, where 1 is the maximum; inconclusive = response in the unintended direction; inactive = score below 0.9.

The values below come from PubChem BioAssay (EPA / NIEHS).

Assay [1] in a line: TOX21_p53_BLA_p2_viability: Viability Assessment in the Tox21 HCT-116 p53 Agonism Beta-lactamase Assay, Phase 2 (AID 2283591).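 Also: compound exposure lasted 16 h at 37 °C; actives lower the ATP signal meaning cytotoxicity.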 Put shortly: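 Cytotoxicity readout: CellTiter-Glo ATP luminescence, 30 min at room temperature, after the beta-lactamase read. Cells were HCT116 exposed 16 h at 37C to compounds pin-transferred at 217-fold dilution from DMSO stocks.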
Assay [2] has as its target Cellular tumor antigen p53 (Homo sapiens) (UniProt P04637). The experiment in a line: TOX21_p53_BLA_p2_ratio: Tox21 HCT-116 p53 Agonism Beta-lactamase Assay, Ratio, Phase 2 (AID 2283592). The essentials:
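HCT-116 cells with p53-responsive beta-lactamase reporter, 4000 cells/well, preincubated 5 h, then compound in DMSO (217-fold dilution) for 16 h at 37C. CCF4-AM substrate 2 h at room temperature; 460/530 nm emission ratio fitted upward versus DMSO.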

A short description of assay [3]: TOX21_p53_BLA_p3_viability: Viability Assessment in the Tox21 HCT-116 p53 Agonism Beta-lactamase Assay, Phase 3 (AID 2283593).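 Also: cells exposed to compound for 16 h before reading.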 Put shortly:
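Cellular ATP was quantified by CellTiter-Glo luminescence, read after 30 min at room temperature. Beforehand, HCT116 cells (4000/well) received compound 5 h post-seeding, 217-fold diluted from DMSO, then incubated 16 h at 37C.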

The target in assay [4] is Cellular tumor antigen p53 (Homo sapiens) (UniProt P04637). The experiment in a line: TOX21_p53_BLA_p3_ratio: Tox21 HCT-116 p53 Agonism Beta-lactamase Assay, Ratio, Phase 3 (AID 2283596). The essentials: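 HCT116 p53-bla cells (4000/well) given compound in DMSO (217-fold dilution) after 5 h, incubated 16 h at 37C. CCF4-AM substrate 2 h at room temperature; 460/530 nm emission ratio, gain fitted against DMSO.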
Chain of Cellular tumor antigen p53 (Homo sapiens) (P04637 whole entry, looked up): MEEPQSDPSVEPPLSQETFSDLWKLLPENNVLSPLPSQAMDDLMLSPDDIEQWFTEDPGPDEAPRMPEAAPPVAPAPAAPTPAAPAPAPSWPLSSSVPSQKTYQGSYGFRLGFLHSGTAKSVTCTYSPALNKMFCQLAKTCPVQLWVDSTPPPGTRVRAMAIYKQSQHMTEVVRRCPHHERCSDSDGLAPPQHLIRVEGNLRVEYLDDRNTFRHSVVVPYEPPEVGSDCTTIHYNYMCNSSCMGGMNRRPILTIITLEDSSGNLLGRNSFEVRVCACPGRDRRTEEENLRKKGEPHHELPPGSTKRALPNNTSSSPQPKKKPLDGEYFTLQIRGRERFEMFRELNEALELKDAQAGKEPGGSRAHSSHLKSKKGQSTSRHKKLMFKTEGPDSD

Assay [5] can be described thus: TOX21_p53_BLA_p4_viability: Viability Assessment in the Tox21 HCT-116 p53 Agonism Beta-lactamase Assay, Phase 4 (AID 2283597).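 Also: hits lower the luminescence signal meaning cytotoxicity.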 Put shortly:
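HCT-116 p53-bla cells, 4000/well, dosed after 5 h attachment and incubated 16 h at 37 °C, 5% CO2. Viability from CellTiter-Glo ATP luminescence after 30 min at room temperature, taken after the beta-lactamase read; loss of signal indicates cytotoxicity.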

Assay [6] concerns the target Cellular tumor antigen p53 (Homo sapiens) (UniProt P04637). Nature of the assay: TOX21_p53_BLA_p5_ratio: Tox21 HCT-116 p53 Agonism Beta-lactamase Assay, Ratio, Phase 5 (AID 2283599). Put shortly: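 Beta-lactamase reporter ratio (blue 460 nm over green 530 nm, 405 nm excitation) after 2 h CCF4-AM loading, in HCT-116 cells exposed 16 h at 37 C to compounds pinned at 217-fold dilution. Increases relative to DMSO baseline scored.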

The nature of assay [7]: TOX21_p53_BLA_p5_viability: Viability Assessment in the Tox21 HCT-116 p53 Agonism Beta-lactamase Assay, Phase 5 (AID 2283600). The essentials: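 HCT-116 p53 beta-lactamase reporter cells, 4000/well, were exposed to compound (pin transfer, 217-fold dilution) for 16 hours at 37C. Cellular ATP was read by CellTiter-Glo luminescence after 30 min at room temperature.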
The target in assay [8] is Cellular tumor antigen p53 (Homo sapiens) (UniProt P04637). Nature of the assay: TOX21_p53_BLA_p4_ratio: Tox21 HCT-116 p53 Agonism Beta-lactamase Assay, Ratio, Phase 4 (AID 2283601). Put shortly: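 Signal is the blue/green (460nm/530nm) ratio of cleaved versus uncleaved CCF4-AM substrate, read after 2 h substrate loading. Cells were HCT116 carrying the p53-responsive beta-lactamase reporter, dosed 16 h at 37C, 5% CO2; CellTiter-Glo measured in parallel.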

Consider `CC(C)(C)NCC(O)CSc1nc(-c2ccc(C(N)=O)s2)cs1` (stereo not drawn), for which the compound was called inactive in assay [1], in assay [2], in assay [3], in assay [4], in assay [5] and in assay [6]. Further, the compound was called inactive in assay [7] and in assay [8].

Regarding `Cc1c(Cl)cccc1Nc1ncccc1C(=O)O`, the call in assay [1], in assay [2], in assay [3], in assay [4], in assay [5] and in assay [6] was inactive. Besides, the compound was classed as inactive in assay [7] and in assay [8].

As to `O=C1NCN(c2ccccc2)C12CCN(CCCC(c1ccc(F)cc1)c1ccc(F)cc1)CC2`, the concentration at half-maximal activity (AC50) in assay [1] was 37.3 µM (active); in assay [2], 39.1 µM (active); in assay [3], 35.9 µM (active); in assay [4] it was 42.2 µM (active); in assay [5], 23 µM (active); in assay [6], 45 µM (active). In addition, the concentration at half-maximal activity (AC50) in assay [7] is 35.1 µM (active); in assay [8], 26.7 µM (active).

For `Nc1nc(Cl)nc2c1ncn2[C@@H]1O[C@H](CO)[C@@H](O)[C@@H]1F`, the call in assay [1], in assay [3], in assay [5] and in assay [7] was inactive. The AC50 was 0.119 µM (active) in assay [2], 0.117 µM (active) in assay [4], 0.112 µM (active) in assay [6] and 0.155 µM (active) in assay [8].

On to `O[C@@H](c1cc(C(F)(F)F)nc2c(C(F)(F)F)cccc12)[C@H]1CCCCN1`, for which the AC50 was 32.7 µM (active) in assay [1]; 28.9 µM (active) in assay [2]; 34 µM (active) in assay [3]; 43.6 µM (active) in assay [4]; 24.6 µM (active) in assay [5]; 42.9 µM (active) in assay [6]. Besides, the results for the AC50 in assay [7] and in assay [8] were 22 µM (active) and 39.6 µM (active), respectively.

`CC(C)=CCOc1ccc(/C=C/C(=O)c2ccc(OCC=C(C)C)cc2OCC(=O)O)cc1`: the AC50 in assay [1] is 8 µM (active); in assay [2], 6.92 µM (active); in assay [3], 14.9 µM (active); in assay [4], 13.8 µM (active); in assay [5], 7.92 µM (active); in assay [6], 9.9 µM (active). Besides, in assay [8], the AC50 was 7.21 µM (active). Also, in assay [7], the compound was classed as inactive.

For `CCCCCCCCC(CCCCCC)C(=O)O` (stereo not drawn), the result in assay [1], in assay [2], in assay [4], in assay [5], in assay [6] and in assay [7] was inactive. Moreover, the outcome in assay [8] was inactive. Further, the concentration at half-maximal activity (AC50) in assay [3] is 65.9 µM (active).

Consider `c1ccc(C(O[C@H]2CCCN(CCc3ccc4c(c3)OCO4)C2)c2ccccc2)cc1`, for which the compound was classed as inactive in assay [1], in assay [2], in assay [3], in assay [4], in assay [5] and in assay [6]. Also, the compound was classed as inactive in assay [7] and in assay [8].

`N#CC(c1ccc(Cl)cc1)c1c(Cl)cc(-n2ncc(=O)[nH]c2=O)cc1Cl` (stereo not drawn): the call in assay [1] and in assay [7] was inactive. Besides, the AC50 in assay [2] was 19.6 µM (active); in assay [3], 32.2 µM (active); in assay [4], 20.3 µM (active); in assay [5], 31.4 µM (active); in assay [6] it was 22.1 µM (active); in assay [8], 22.1 µM (active).

As for `CC1=C(C(=O)OC(C)C)C(c2cccc([N+](=O)[O-])c2)C(C(=O)OC2CN(C(c3ccccc3)c3ccccc3)C2)=C(N)N1` (stereo not drawn), the half-maximal activity concentration (AC50) in assay [1] is 10.3 µM (active); in assay [2], 18.3 µM (active); in assay [3], 9.2 µM (active); in assay [4], 17.7 µM (active); in assay [5], 34.2 µM (active); in assay [6], 43.6 µM (active). In addition, the half-maximal activity concentration (AC50) in assay [7] is 38 µM (active); in assay [8] it was 43.5 µM (active).

For the compound `CCCCCCCCCCOCC(O)CN` (stereo not drawn), the results for the AC50 in assay [1], in assay [5] and in assay [8] were 36.8 µM (active), 36.8 µM (active) and 42.9 µM (active), respectively. In addition, the result in assay [2], in assay [3], in assay [4], in assay [6] and in assay [7] was inactive.

Turning to `CSc1ccc2c(c1)C(N1CCN(C)CC1)Cc1ccccc1S2` (stereo not drawn), the AC50 was 36.3 µM (active) in assay [1]; 44.4 µM (active) in assay [2]; 37.8 µM (active) in assay [3]; 34.5 µM (active) in assay [5]; 38.3 µM (active) in assay [7]; 42.4 µM (active) in assay [8]. Besides, the outcome in assay [4] and in assay [6] was inactive.

With `CC(C)c1ccc2sc3ccccc3c(=O)c2c1`, the outcome in assay [1], in assay [2], in assay [3], in assay [4], in assay [6] and in assay [7] was inactive. In addition, the outcome in assay [8] was inactive. Moreover, the AC50 in assay [5] was 72.8 µM (active).

Take `Cc1cccc(C)c1OCC(=O)N[C@@H](Cc1ccccc1)[C@@H](O)C[C@H](Cc1ccccc1)NC(=O)[C@H](C(C)C)N1CCCNC1=O`: the outcome in assay [1], in assay [2], in assay [3], in assay [4], in assay [6] and in assay [7] was inactive. Moreover, in assay [8], the outcome was inactive. Also, the half-maximal activity concentration (AC50) in assay [5] was 37.5 µM (active).

Turning to `Cc1c(C)n(CCN(C)C)c2ccc(C(=O)OCCN(C)C)cc12`, the compound was classed as inactive in assay [1], in assay [2], in assay [3], in assay [4], in assay [5] and in assay [6]. The call in assay [7] was inactive. The concentration at half-maximal activity (AC50) in assay [8] is 40.2 µM (active).

Regarding `CCCC(c1cc(C(C)(C)C)c(O)cc1C)c1cc(C(C)(C)C)c(O)cc1C`, the AC50 in assay [1] was 15 µM (active); in assay [2], 32.8 µM (active); in assay [3] it was 19.5 µM (active); in assay [4], 30.6 µM (active); in assay [5], 9.81 µM (active); in assay [6], 32.2 µM (active). Further, the AC50 in assay [7] was 17.2 µM (active); in assay [8] it was 19.7 µM (active).

One may read the AC50 as the concentration at which the activity in the assay is half-maximal.
